Assay results from PubChem BioAssay (NCI).
Compounds without any hit were thinned out: in the full panel of roughly 83,000, 20% have a hit.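 Single-concentration screen, 48 h exposure, 96-well plates. Endpoint: percent growth. Below 10 = active.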 Unmarked numbers belong to inactive results. Activity calls are given as the source filed them.

How the values were obtained:
Test in all cases: NCI-60 one-dose screen, 48 h (100 = growth as untreated, 0 = no growth, -100 = all killed)
Conditions in all cases: 10 µM unless noted
[1] = tested on: HCT-15 colon
[2] = tested on: HT29 colon
[3] = tested on: SNB-75 CNS
[4] = tested on: SNB-19 CNS
[5] = tested on: U251 CNS
[6] = tested on: PC-3 prostate
[7] = tested on: SK-MEL-5 melanoma
[8] = tested on: UACC-62 melanoma
[9] = tested on: LOX IMVI melanoma
[10] = tested on: SK-MEL-28 melanoma

Compound: O=C1C=CC2(NN=C(c3ccccc3)N2c2cccc(Cl)c2)C(Cl)=C1 (stereo not given)
- growth [1]: 79.6%
- growth [2]: 87.8%
- growth [3]: 82%
- growth [4]: 94.3%
- growth [5]: 84.6%
- growth [6]: 58.3%
- growth [7]: 91.8%
- growth [8]: 44.3%
- growth [9]: 71.2%
- growth [10]: 111%

Compound: COc1cc2cc(NCc3ccc(Cl)cc3)nc(C)c2cc1OC
- growth [1]: 47%
- growth [2]: 10%
- growth [3]: 96.3%
- growth [4]: 42.6%
- growth [5]: 30.9%
- growth [6]: 37.9%
- growth [7]: 31.3%
- growth [8]: 8.46% (active)
- growth [9]: 5.76% (active)
- growth [10]: 29.9%

Compound: CCOc1ccc(N=C(C)Nc2ccc(OCC)cc2)cc1
- growth [1]: 92.1%
- growth [2]: 109%
- growth [3]: 80.5%
- growth [4]: 99.2%
- growth [5]: 108%
- growth [6]: 93.2%
- growth [7]: 109%
- growth [8]: 104%
- growth [9]: 102%
- growth [10]: 113%

Compound: COc1cccc2cc(-c3nc(C4CCC(C(=O)O)CC4)n4ncnc(N)c34)[nH]c12 (stereo not given)
- growth [1]: 16.4%
- growth [2]: 14.3%
- growth [3]: -43.1% (active)
- growth [4]: 15.7%
- growth [5]: 9.1% (active)
- growth [6]: 13.3%
- growth [7]: -28.7% (active)
- growth [8]: -32.2% (active)
- growth [9]: -4.84% (active)
- growth [10]: -9.6% (active)

Compound: CC(C)Nc1cc(-c2c[nH]c(C(=O)N[C@H](CO)c3cccc(Cl)c3)c2)c(Cl)cn1
- growth [1]: 25.1%
- growth [2]: 1.57% (active)
- growth [3]: 51.8%
- growth [4]: 51.3%
- growth [5]: 28%
- growth [6]: 34.9%
- growth [7]: -7.93% (active)
- growth [8]: 11.7%
- growth [9]: 14%
- growth [10]: 5.19% (active)

Compound: Cc1cccc(Cl)c1NC(=O)c1cnc(Nc2cc(N3CCOCC3)cc(N3CCOCC3)c2)s1
- growth [1]: 22.2%
- growth [2]: -10.2% (active)
- growth [3]: -43.3% (active)
- growth [4]: 47.4%
- growth [5]: 54.6%
- growth [6]: 45.7%
- growth [7]: 65.1%
- growth [8]: 41.6%
- growth [9]: -71.8% (active)
- growth [10]: 63.6%

Compound: CCN1CCN(CCCN(C[C@H]2Cc3ccccc3CN2)[C@H]2CCCc3cccnc32)CC1
- growth [1]: 72.5%
- growth [2]: 75.2%
- growth [3]: 84.8%
- growth [4]: 84.9%
- growth [5]: 79.2%
- growth [6]: 77.3%
- growth [7]: 97.7%
- growth [8]: 106%
- growth [9]: 74.3%
- growth [10]: 108%

Compound: CC(N)C(Cc1ccccc1)c1ccc(Cl)cc1 (stereo not given)
- growth [1]: 101%
- growth [2]: 76.8%
- growth [3]: 70.4%
- growth [4]: 92%
- growth [5]: 86.4%
- growth [6]: 68%
- growth [7]: 93.3%
- growth [8]: 93.2%
- growth [9]: 90.1%
- growth [10]: 96.7%

Compound: NC(=O)c1c(OCc2c(F)cc(Br)cc2F)nsc1NC(=O)NCCCCN1CCCC1
- growth [1]: 5.99% (active)
- growth [2]: -38.9% (active)
- growth [3]: -79.9% (active)
- growth [4]: 5.06% (active)
- growth [5]: -83.3% (active)
- growth [6]: 3.22% (active)
- growth [7]: -99.1% (active)
- growth [8]: -75.6% (active)
- growth [9]: -90.6% (active)
- growth [10]: -74.6% (active)

Compound: CCS(=O)(=O)N1CCN(c2ccc(Nc3ncc(C(N)=O)c(NC4CC4)n3)cc2)CC1
- growth [1]: 58.2%
- growth [2]: 76.2%
- growth [3]: 88%
- growth [4]: 105%
- growth [5]: 93.4%
- growth [6]: 92.4%
- growth [7]: 66.8%
- growth [8]: 101%
- growth [9]: 73.7%
- growth [10]: 83.3%

Compound: O=C1CSC(c2c(F)cccc2Cl)N1NC(=O)C(O)(c1ccccc1)c1ccccc1 (stereo not given)
- growth [1]: 102%
- growth [2]: 95.9%
- growth [3]: 82.9%
- growth [4]: 98.4%
- growth [5]: 95.7%
- growth [6]: 95.5%
- growth [7]: 89.5%
- growth [8]: 82.8%
- growth [9]: 94.2%
- growth [10]: 107%

Compound: O=C(O)c1ccc(Nc2ncc3c(n2)-c2ccc(Cl)cc2C(c2c(F)cccc2F)=NC3)cc1
- growth [1]: 50.5%
- growth [2]: 30.2%
- growth [3]: 48.8%
- growth [4]: 54.6%
- growth [5]: 42.5%
- growth [6]: 51.3%
- growth [7]: 60.6%
- growth [8]: 51.6%
- growth [9]: 33%
- growth [10]: 75.1%

Compound: CCOc1cc2ncc(C#N)c(Nc3ccc(F)c(Cl)c3)c2cc1NC(=O)/C=C/CN(C)C
- growth [1]: -31.1% (active)
- growth [2]: -35.3% (active)
- growth [3]: -98.5% (active)
- growth [4]: -26.6% (active)
- growth [5]: -70.9% (active)
- growth [6]: -1.37% (active)
- growth [7]: -94.5% (active)
- growth [8]: -46.7% (active)
- growth [9]: -72.3% (active)
- growth [10]: -75.4% (active)

Compound: Cc1cc(Nc2nc(N[C@@H](C)c3ncc(F)cn3)ncc2Cl)n[nH]1
- growth [1]: 58.4%
- growth [2]: 39.1%
- growth [3]: 88.3%
- growth [4]: 80.9%
- growth [5]: 52.7%
- growth [6]: 81.8%
- growth [7]: 95.9%
- growth [8]: 65%
- growth [9]: 37.9%
- growth [10]: 87.8%

Compound: COc1cc(OC)c(C(=O)/C=C/c2cc3c(cc2OCc2ccccc2)OC(C)(C)CC3)cc1CC=C(C)C
- growth [1]: 39.7%
- growth [2]: 57.9%
- growth [3]: 39.2%
- growth [4]: 80.7%
- growth [5]: 29.7%
- growth [6]: 25.2%
- growth [7]: 50.4%
- growth [8]: 38.7%
- growth [9]: 38.9%
- growth [10]: 53.3%

Compound: CCCCCc1ccc(C)cc1OC(=O)CCl
- growth [1]: 110%
- growth [2]: 100%
- growth [3]: 90%
- growth [4]: 105%
- growth [5]: 101%
- growth [6]: 88.4%
- growth [7]: 103%
- growth [8]: 113%
- growth [9]: 106%
- growth [10]: 113%

Compound: O=C(NC[C@H](O)CO)c1ccncc1Nc1ccc(I)cc1F
- growth [1]: 43.9%
- growth [2]: 8.1% (active)
- growth [3]: 73.4%
- growth [4]: 51.5%
- growth [5]: 55.3%
- growth [6]: 86.4%
- growth [7]: 44.5%
- growth [8]: -7.65% (active)
- growth [9]: 25.2%
- growth [10]: -12.7% (active)

Compound: O=c1[nH]ccc2c(S(=O)(=O)N3CCCNCC3)cccc12
- growth [1]: 93.3%
- growth [2]: 82.2%
- growth [3]: 54.6%
- growth [4]: 97.4%
- growth [5]: 101%
- growth [6]: 86.9%
- growth [7]: 109%
- growth [8]: 70.1%
- growth [9]: 90.6%
- growth [10]: 67%

Compound: C[C@@H](Oc1cc(-c2cnn(C3CCNCC3)c2)cnc1N)c1c(Cl)ccc(F)c1Cl
- growth [1]: -5.99% (active)
- growth [2]: -49.4% (active)
- growth [3]: -67.7% (active)
- growth [4]: 3.67% (active)
- growth [5]: -71.9% (active)
- growth [6]: -5.54% (active)
- growth [7]: -99.8% (active)
- growth [8]: -83.5% (active)
- growth [9]: -90.8% (active)
- growth [10]: -84.7% (active)

Compound: Cn1cnc2c(F)c(Nc3ccc(Br)cc3F)c(C(=O)NOCCO)cc21
- growth [1]: 62%
- growth [2]: 6.34% (active)
- growth [3]: 86.1%
- growth [4]: 51.3%
- growth [5]: 51.5%
- growth [6]: 93%
- growth [7]: 45.5%
- growth [8]: -8.58% (active)
- growth [9]: 29.6%
- growth [10]: -3.38% (active)

Compound: COC(=O)c1ccc2c(C(=Nc3ccc(N(C)C(=O)CN4CCN(C)CC4)cc3)c3ccccc3)c(O)[nH]c2c1
- growth [1]: 65.9%
- growth [2]: 8.01% (active)
- growth [3]: 18%
- growth [4]: 67.9%
- growth [5]: 45.4%
- growth [6]: 67.9%
- growth [7]: 68%
- growth [8]: 90.2%
- growth [9]: 33.6%
- growth [10]: 74.5%

Compound: CCN(CCO)CCCOc1ccc2c(Nc3cc(CC(=O)Nc4cccc(F)c4)[nH]n3)ncnc2c1
- growth [1]: 52.5%
- growth [2]: -1.18% (active)
- growth [3]: 76.3%
- growth [4]: 39.1%
- growth [5]: 39.8%
- growth [6]: 62.6%
- growth [7]: 63.3%
- growth [8]: -4.86% (active)
- growth [9]: 17.8%
- growth [10]: -6.81% (active)

Compound: NC1=Nc2ccccc2N(O)N1
- growth [1]: 105%
- growth [2]: 90.6%
- growth [3]: 78.5%
- growth [4]: 108%
- growth [5]: 98.6%
- growth [6]: 95.1%
- growth [7]: 105%
- growth [8]: 102%
- growth [9]: 96.8%
- growth [10]: 100%

Compound: CC(C)=CCc1cc2c(cc1O)C1=C(C(=O)C3=C(C1=O)S(=O)(=O)CCN3)C(C=C(C)C)O2 (stereo not given)
- growth [1]: -11.5% (active)
- growth [2]: -30.5% (active)
- growth [3]: -81.1% (active)
- growth [4]: -91.1% (active)
- growth [5]: -81.3% (active)
- growth [6]: 10.2%
- growth [7]: -99.5% (active)
- growth [8]: -32.3% (active)
- growth [9]: -65.8% (active)
- growth [10]: -75.9% (active)

Compound: Cc1sc2c(c1C)c(=O)nc1c(-c3nc4ccccc4s3)n[nH]n12
- growth [1]: 100%
- growth [2]: 101%
- growth [3]: 95.3%
- growth [4]: 101%
- growth [5]: 98%
- growth [6]: 78.7%
- growth [7]: 96.7%
- growth [8]: 88.4%
- growth [9]: 93.3%
- growth [10]: 101%

Compound: CC1(C=O)NC(=O)NC1=O (stereo not given)
- growth [1]: 101%
- growth [2]: 99.2%
- growth [3]: 92.8%
- growth [4]: 103%
- growth [5]: 82%
- growth [6]: 88%
- growth [7]: 102%
- growth [8]: 99.2%
- growth [9]: 100%
- growth [10]: 112%

Compound: CC(=O)OC(C(=O)c1ccccc1)c1ccccc1 (stereo not given)
- growth [1]: 105%
- growth [2]: 80.4%
- growth [3]: 84.6%
- growth [4]: 103%
- growth [5]: 106%
- growth [6]: 89%
- growth [7]: 102%
- growth [8]: 100%
- growth [9]: 107%
- growth [10]: 107%
